Test results: publication PMC4336329 (PLoS ONE, 2015)
Screen size: about 310,000 compounds; about 14,000 (4.5%) showed an effect of 50% or more. Effects have a minus sign here. This excerpt belongs to a sample that is enriched for strong results.

target: human ether-à-go-go-related gene (hERG) potassium channel (human, UniProt Q12809); experiment: primary screen, population patch clamp on CHO cells stably expressing hERG; higher = less effect of the substance
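Note: peak tail current of the secondary pulse compared with the same well before compound.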

Chain of human ether-à-go-go-related gene (hERG) potassium channel (Q12809 whole entry, looked up): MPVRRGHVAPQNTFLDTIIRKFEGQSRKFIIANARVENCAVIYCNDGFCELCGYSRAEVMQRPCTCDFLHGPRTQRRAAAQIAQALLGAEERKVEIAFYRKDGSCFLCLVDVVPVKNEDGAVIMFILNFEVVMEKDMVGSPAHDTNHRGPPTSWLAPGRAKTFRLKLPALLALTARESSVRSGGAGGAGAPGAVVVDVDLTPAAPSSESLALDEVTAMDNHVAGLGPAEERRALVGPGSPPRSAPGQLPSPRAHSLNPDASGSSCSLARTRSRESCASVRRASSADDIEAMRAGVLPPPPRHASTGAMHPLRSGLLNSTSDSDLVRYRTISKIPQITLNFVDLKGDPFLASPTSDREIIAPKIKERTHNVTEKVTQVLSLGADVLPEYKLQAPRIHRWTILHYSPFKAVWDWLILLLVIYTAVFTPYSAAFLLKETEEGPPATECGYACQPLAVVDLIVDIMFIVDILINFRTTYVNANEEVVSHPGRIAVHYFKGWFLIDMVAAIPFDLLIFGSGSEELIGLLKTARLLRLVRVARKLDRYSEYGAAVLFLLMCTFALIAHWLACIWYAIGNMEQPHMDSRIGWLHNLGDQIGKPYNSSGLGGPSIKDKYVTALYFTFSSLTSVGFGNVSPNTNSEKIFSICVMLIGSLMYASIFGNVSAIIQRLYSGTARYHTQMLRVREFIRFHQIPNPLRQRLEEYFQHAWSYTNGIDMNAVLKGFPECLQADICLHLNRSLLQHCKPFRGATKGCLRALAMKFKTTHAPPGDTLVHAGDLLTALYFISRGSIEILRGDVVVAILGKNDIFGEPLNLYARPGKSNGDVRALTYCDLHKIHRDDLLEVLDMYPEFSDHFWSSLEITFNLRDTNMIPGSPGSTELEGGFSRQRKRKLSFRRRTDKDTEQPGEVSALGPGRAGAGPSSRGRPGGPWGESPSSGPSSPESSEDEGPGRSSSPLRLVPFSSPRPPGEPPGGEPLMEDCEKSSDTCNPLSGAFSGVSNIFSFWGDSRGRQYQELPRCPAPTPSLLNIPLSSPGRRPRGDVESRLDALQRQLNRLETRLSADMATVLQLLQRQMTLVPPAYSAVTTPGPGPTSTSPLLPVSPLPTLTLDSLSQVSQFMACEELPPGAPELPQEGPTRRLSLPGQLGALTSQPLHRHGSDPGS

Row | SMILES | hERG current change (%, negative = inhibition) at 10uM [%]
1 | Cc1cccc2c1NC(C)CC2C.Cl (stereo not drawn) | 8.01
2 | Cn1c(SCC(=O)N2CCCC2=O)nc2ccccc21 | 28.2
3 | COc1ccccc1NC(=O)N1CCN(c2cccc(C(F)(F)F)c2)CC1 | -76.6
4 | CC(C)c1ccc(Nc2nnc(SCC(=O)Nc3ncc(S(=O)(=O)c4ccc([N+](=O)[O-])cc4)s3)s2)cc1 | 13.8
5 | COc1cc2c3c(c1OC)C1(C=CC(=O)C=C1)CC3N(C(=O)c1ccccc1)CC2 (stereo not drawn) | -18.6
6 | C=CCN(CC=C)C(=O)C1CCN(S(=O)(=O)c2ccc(N3CCCC3=O)cc2)CC1 | 5.01
7 | NS(=O)(=O)c1ccc(CCNCC(=O)NC2CC2)cc1 | -64.1
8 | COc1ccc([N+](=O)[O-])cc1N(CC(=O)N1CCN(Cc2ccccc2)CC1)S(C)(=O)=O | 5.94
9 | CNC(=O)c1cc(S(=O)(=O)N(C)C)ccc1Cl | 5.59
10 | Cc1ccc(S(=O)(=O)NCCNc2ccc([N+](=O)[O-])cc2)cc1 | -22.8
11 | COc1ccc2[nH]c(=O)c(CN(CC3CCCO3)C(=S)Nc3cccc(C)c3)cc2c1 (stereo not drawn) | 16.3
12 | CCN(CC(=O)Nc1c(F)cccc1F)C(=O)CCc1nc2ccccc2c(=O)[nH]1 | 8.25
13 | Cc1ccc2[nH]c(O)c(N=NC(=O)CCc3ccccc3)c2c1Br | 10.5
14 | Cc1cc(C)c(C#N)c(SCc2nnc(-c3ccccc3)o2)n1 | -0.532
15 | Cc1ccc(O)c(Nc2nc(-c3ccccc3)nc3ccccc23)c1 | 14.9
16 | COc1ccc(OC)c(C(=O)COC(=O)c2c(OC)cccc2OC)c1 | 8.03
17 | C=CCOc1ccccc1CNCCNC(=O)c1nonc1N.Cl | -22.8
18 | CN1CCN(CCCNC(=O)Cn2ncc3c4ccccc4n(C)c3c2=O)CC1 | 12
19 | COc1ccc(Nc2nnc(SCC3CCCO3)s2)cc1 (stereo not drawn) | -5.7
20 | COc1ccc(NC(=O)c2nn(C34CC5CC(CC(C5)C3)C4)cc2[N+](=O)[O-])cc1 | -0.0263
21 | COc1cc2c(cc1OC)C(COc1ccccc1OC)N(C(C)=O)CC2 (stereo not drawn) | 14.8
22 | Cc1c(NC(=O)CSc2nnnn2-c2ccc(O)cc2)c(=O)n(-c2ccccc2)n1C | -7.29
23 | CCOc1ccc2oc(C(=O)NCc3ccccc3CN3CCCC3)c(C)c2c1 | -66.2

Row | SMILES | hERG current change (%, negative = inhibition) at 10uM [%]
24 | CCOC(=O)C1CCCN(C(=O)c2ccc(Cl)cc2)C1 (stereo not drawn) | 0.557
25 | CC(C)C(NC(=O)c1ccccc1Br)c1ccccc1 (stereo not drawn) | 11.2
26 | CN1CCN(c2ccccc2NC(=O)c2ccc(-c3cccc([N+](=O)[O-])c3)o2)CC1 | -51.8
27 | O=C(Nc1cc(Sc2ccccn2)cc([N+](=O)[O-])c1)c1ccc([N+](=O)[O-])cc1 | -6.06
28 | COc1cccc(N2CCN(CC(=O)Nc3ccc(SC(F)F)cc3)CC2)c1 | -65.5
29 | O=C(/C=C/c1ccc(F)cc1)NCCCn1ccnc1 | -31.9
30 | N#CC(C#N)=Cc1cnc(N2CCN(c3ccccc3)CC2)s1 | 23
31 | N#CCCN(C(=O)COC(=O)CNC(=O)C12CC3CC(CC(C3)C1)C2)c1ccccc1 | -23.5
32 | COc1ccc(C(C(=O)NC2CCCCC2)N(C(=O)c2ccco2)c2ccc(-n3cnnn3)c(C)c2)cc1 (stereo not drawn) | 8.93
33 | CCOc1ccc(CN2CCN(CCCc3ccccc3)C(CCO)C2)cc1 (stereo not drawn) | -75.5
34 | CCOC(=O)c1c(C)[nH]c(C)c1C(=O)C(Cc1ccccc1)N(C)C.Cl (stereo not drawn) | 4.71
35 | CC1(C)CC(=O)/C(=C(\O)CCCN2C(=O)c3ccccc3C2=O)C(=NCCO)C1 | 11.7
36 | CN(c1ccccc1)c1nc(N)c([N+](=O)[O-])c(NCc2ccccc2)n1 | 17.6
37 | COc1ccc(-c2nc3ccc(C)cn3c2NCc2ccc3c(c2)OCO3)cc1 | -34.1
38 | CC(Sc1nnnn1-c1ccccc1)C(=O)Nc1ccc(Cl)cn1 (stereo not drawn) | -54.2
39 | CCCCCn1c(N2CCCC2)nc2c1c(=O)n(C)c(=O)n2C | -9.54
40 | COc1ccc2cc(CCNC(=O)C(C)C)c(=O)[nH]c2c1 | 13.4
41 | Cc1cc(N/N=C/c2ccc(F)cc2)nc(NCc2ccccc2)n1 | -64.2
42 | CCc1ccc(C(=O)COC(=O)C2CCN(c3ccc(C(F)(F)F)cn3)CC2)cc1 | -18
43 | Cc1ccc(C2c3[nH]c4ccccc4c3C[C@H]3C(=O)N(c4ccccc4C(=O)N4CCC[C@@H]4C(=O)O)C(=O)N23)cc1 (stereo partly drawn) | -0.654
44 | CC(CNC(=O)c1ccc(OC2CCN(Cc3ccccn3)CC2)cc1)Oc1cccnc1 (stereo not drawn) | -21.9
45 | Cc1c(NC(=O)C2CC(c3c(F)cccc3Cl)=NO2)c(=O)n(-c2ccccc2)n1C (stereo not drawn) | 14.7
